Measurements published in PubChem BioAssay.
Activity calls are given as the source filed them.

Tests used:
[1] = anti-His antibody binders, primary screen, artefact control for SMM control protein annotation, biochemical, small-molecule microarray, 635 nm fluorescence (AID 1128); settings: anti-His Alexa647 antibody binding, higher = more signal;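 further: score merges feature fluorescence with signal-to-noise for each printed compound spot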
[2] = tested on: Human papillomavirus type 1a E7 protein (residues 1-88); assay: HPV1a E7 small-molecule binders, primary screen, biochemical, small-molecule microarray, residues 1-88, 635 nm (AID 1129); settings: small-molecule microarray binding, fluorescence 635 nm; higher = more signal
[3] = target: Focal adhesion kinase 1 (Homo sapiens) (UniProt Q05397); assay: small-molecule microarray binders of FAK, primary screen, biochemical, 635/667 nm fluorescence, BSA, DTT (AID 1130); settings: PTK2 binding, 635 nm fluorescence, higher = more signal;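 further: composite of spot emission at 667 nm and signal to noise over triplicate slides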
[4] = tested on: Fibrinogen (Alexa647-labelled); assay: fibrinogen binders on compound microarrays, profiling panel, artefact control for SMM control-protein annotation, biochemical, small-molecule microarray, 635/667 nm fluorescence (AID 1131); settings: fibrinogen-A647 binding fluorescence, higher = more signal;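 further: z-score merges 667 nm fluorescence with per-spot signal-to-noise over triplicate slides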
[5] = target: Follistatin (Homo sapiens) (UniProt P19883); assay: follistatin binders on small-molecule microarrays, primary screen, biochemical, small-molecule microarray, 635/667 nm fluorescence (AID 1132); settings: FST binding, 635 nm fluorescence, higher = more signal
[6] = target: Fibroblast growth factor 2 (Homo sapiens) (UniProt P09038); assay: FGF2 binders on small-molecule microarrays, primary screen, biochemical, small-molecule microarray, 635/667 nm fluorescence (AID 1133); settings: small-molecule microarray binding, FGF2, fluorescence 635/667; higher = more signal
[7] = mitochondrial membrane potential change in A549 cells, profiling panel, cell-based, JC-1 fluorescence, basal, 24 h, 100 nL (AID 1138); settings: higher = more signal;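 further: A549 lung adenocarcinoma cells under basal conditions with no added stimulus; test concentration not given here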
Lefty1 = Lefty1 binders on small-molecule microarrays, primary screen, biochemical, small-molecule microarray, 635/667 nm fluorescence (AID 1139); settings: small-molecule microarray binding, fluorescence 635/667; higher = more signal
[8] = tested on: wheat germ agglutinin (Triticum aestivum), Alexa647-labelled; assay: wheat germ agglutinin binders on compound microarrays, profiling panel, artefact control for SMM control-protein annotation, biochemical, small-molecule microarray, 635/667 nm fluorescence (AID 1140); settings: WGA-A647 binding, 635 nm fluorescence, higher = more signal;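 further: score merges 667 nm feature emission with signal to noise over triplicate slides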
[9] = target: Luciferin 4-monooxygenase (Photinus pyralis) (UniProt P08659); assay: firefly luciferase enzyme inhibitors, primary screen, biochemical, luminescence, purified enzyme, 2006 set (AID 1141); settings: SteadyGlo luminescence, 30 min, higher = more signal, called active from +8 up or from −8 down;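 further: cell-free assay with purified firefly luciferase at 100 ng per well in PBS; test concentration not given here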
Sequence of Luciferin 4-monooxygenase (Photinus pyralis) (P08659 whole entry, looked up): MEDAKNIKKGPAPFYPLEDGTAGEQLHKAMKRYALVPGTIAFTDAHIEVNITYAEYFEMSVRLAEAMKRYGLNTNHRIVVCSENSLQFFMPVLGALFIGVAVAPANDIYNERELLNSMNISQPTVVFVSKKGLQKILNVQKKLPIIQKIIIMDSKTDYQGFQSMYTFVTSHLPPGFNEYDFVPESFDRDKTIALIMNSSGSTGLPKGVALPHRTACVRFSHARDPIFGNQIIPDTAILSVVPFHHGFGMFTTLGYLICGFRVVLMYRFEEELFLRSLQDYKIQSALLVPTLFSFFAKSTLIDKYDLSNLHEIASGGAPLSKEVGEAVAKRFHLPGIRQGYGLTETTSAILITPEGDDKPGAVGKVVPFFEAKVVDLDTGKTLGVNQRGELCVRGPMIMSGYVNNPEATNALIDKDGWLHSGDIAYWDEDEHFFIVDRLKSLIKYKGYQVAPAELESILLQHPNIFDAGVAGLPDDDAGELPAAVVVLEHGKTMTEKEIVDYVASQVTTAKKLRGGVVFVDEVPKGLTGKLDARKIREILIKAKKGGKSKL

Sequence of Focal adhesion kinase 1 (Homo sapiens) (Q05397 whole entry, looked up): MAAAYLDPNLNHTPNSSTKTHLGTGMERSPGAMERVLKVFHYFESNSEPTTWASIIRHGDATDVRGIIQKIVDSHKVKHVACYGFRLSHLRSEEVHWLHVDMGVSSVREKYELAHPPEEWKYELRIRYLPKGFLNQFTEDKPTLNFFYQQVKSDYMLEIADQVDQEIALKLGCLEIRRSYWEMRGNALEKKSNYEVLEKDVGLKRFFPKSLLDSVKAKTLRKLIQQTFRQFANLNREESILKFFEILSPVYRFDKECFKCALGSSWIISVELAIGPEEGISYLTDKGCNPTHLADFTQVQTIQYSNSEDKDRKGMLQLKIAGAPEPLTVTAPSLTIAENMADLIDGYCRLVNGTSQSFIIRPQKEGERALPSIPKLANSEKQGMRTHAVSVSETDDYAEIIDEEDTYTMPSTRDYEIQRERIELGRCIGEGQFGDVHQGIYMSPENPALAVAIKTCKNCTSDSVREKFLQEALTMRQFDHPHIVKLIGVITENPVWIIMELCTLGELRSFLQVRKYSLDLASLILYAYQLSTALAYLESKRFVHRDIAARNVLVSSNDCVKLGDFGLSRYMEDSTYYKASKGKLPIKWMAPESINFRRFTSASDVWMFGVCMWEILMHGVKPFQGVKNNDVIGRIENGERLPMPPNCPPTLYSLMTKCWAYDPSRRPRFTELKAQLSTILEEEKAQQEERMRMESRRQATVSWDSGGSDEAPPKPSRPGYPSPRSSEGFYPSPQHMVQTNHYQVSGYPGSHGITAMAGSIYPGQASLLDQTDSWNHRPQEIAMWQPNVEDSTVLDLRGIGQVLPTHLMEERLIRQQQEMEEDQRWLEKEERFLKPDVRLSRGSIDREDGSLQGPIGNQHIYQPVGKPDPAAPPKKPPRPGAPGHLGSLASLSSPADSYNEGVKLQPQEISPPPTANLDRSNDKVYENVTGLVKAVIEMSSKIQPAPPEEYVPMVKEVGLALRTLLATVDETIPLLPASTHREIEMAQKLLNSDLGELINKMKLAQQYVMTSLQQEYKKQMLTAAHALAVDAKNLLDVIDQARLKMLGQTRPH
Sequence of Follistatin (Homo sapiens) (P19883 whole entry, looked up): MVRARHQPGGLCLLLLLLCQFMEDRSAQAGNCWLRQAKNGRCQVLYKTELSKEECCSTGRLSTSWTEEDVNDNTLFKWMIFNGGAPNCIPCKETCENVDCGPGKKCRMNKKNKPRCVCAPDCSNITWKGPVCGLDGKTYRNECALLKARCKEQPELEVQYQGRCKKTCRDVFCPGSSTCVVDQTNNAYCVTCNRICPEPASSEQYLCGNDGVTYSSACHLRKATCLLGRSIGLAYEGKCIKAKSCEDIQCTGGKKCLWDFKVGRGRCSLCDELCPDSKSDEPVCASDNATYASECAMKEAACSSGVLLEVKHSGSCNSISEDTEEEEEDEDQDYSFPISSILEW
Sequence of Fibroblast growth factor 2 (Homo sapiens) (P09038 whole entry, looked up): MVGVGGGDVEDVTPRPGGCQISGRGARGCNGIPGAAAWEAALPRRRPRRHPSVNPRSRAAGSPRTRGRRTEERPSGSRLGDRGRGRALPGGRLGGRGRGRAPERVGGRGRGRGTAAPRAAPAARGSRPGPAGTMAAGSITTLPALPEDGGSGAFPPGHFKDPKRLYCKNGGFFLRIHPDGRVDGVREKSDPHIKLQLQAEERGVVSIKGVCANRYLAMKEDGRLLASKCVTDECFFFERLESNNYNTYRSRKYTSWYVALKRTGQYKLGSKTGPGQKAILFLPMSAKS

Compound	composite z-score [1]	composite z-score [2]	composite z-score [3]	composite z-score [4]	composite z-score [5]	composite z-score [6]	z-score [7]	composite z-score (Lefty1)	composite z-score [8]	z-score [9]
CCCN1C(=O)[C@]2(COC(c3ccc(OCCCO)cc3)=N2)Cc2ccccc21	2.63	1.23	0.473	0.551	1.35	1.26	0.306	-0.222	0.974	-1.66 (inactive)
Cc1ccc(F)cc1S(=O)(=O)N[C@@H]1CCN(Cc2ccc(-c3ccccc3)cc2)C1	-0.0798	0.517	0.377	-0.0516	0.646	0.424	0.225	0.292	-0.108	0.715 (inactive)
CCOC(=O)C1=CCC(c2ccc([N+](=O)[O-])cc2)N(S(=O)(=O)c2ccc(C)cc2)C1 (stereo not given)	0.711	0.915	0.801	-0.0411	0.261	-0.277	1.15	-0.023	0.44	1.95 (inactive)
COC(=O)[C@@]1(Cc2ccccc2)N=C(c2ccc(OCCCO)cc2)O[C@H]1c1ccccc1N=[N+]=[N-]	2.72	1.14	-0.0746	0.0857	1.41	1.53	1.35	0.718	1.2	-13.8 (active)
COCCOC(=O)N1C(=O)[C@@]2(c3cc(C#CCNC(N)=O)ccc31)[C@H](c1ccc(O)cc1)N1[C@H](c3ccccc3)[C@H](c3ccccc3)OC(=O)[C@H]1[C@@H]2C(=O)Nc1nc2ccccc2s1	0.0698	0.967	0.387	0.558	1.33	1.2	-1.91	0.851	0.785	-2.38 (inactive)
COC(=O)c1ccc(C23CC2(C(NP(=O)(c2ccccc2)c2ccccc2)c2ccccc2)C3)cc1 (stereo not given)	2.12	1.14	1.2	0.984	1.11	-0.575	2.44	-0.414	1.15	-5.98 (inactive)
CCC[C@@H]1C=C(C(=O)O)[C@H](c2ccc(C)cc2)N1S(=O)(=O)c1ccc(C)cc1	1.65	1.29	0.354	1.04	0.118	-0.502	-0.564	-0.234	0.945	1.79 (inactive)
CCOC(=O)C[C@H]1[C@H](OC(=O)c2ccccc2-c2ccccc2)[C@@H](NC(=O)c2ccc3ccccc3c2)c2cc(OCCCO)ccc2N1C(=O)c1ccc2ccccc2n1	0.0868	0.635	-0.0301	0.0467	0.874	0.306	0.988	0.543	0.119	0.667 (inactive)
CCOC(=O)[C@H]1C[C@H]2O[C@@]23C[C@H]1C(=O)N1CCCC1[C@@H]3O[Si](C)(C)C(C)(C)C (stereo not given in full)	-0.288	-0.311	-0.349	-0.466	-0.068	-0.0656	-0.341	0.225	-0.339	0.261 (inactive)
C=C(CCCC)/C(=C/C[C@H](OC(C)=O)c1ccc(CO)o1)c1cnc2ccccc2c1	0.867	1.18	-0.0622	0.713	1.27	1.18	-0.566	1.29	1.18	-1.88 (inactive)
CCCCCCCCCCC(O)C1C=CC2C(=O)N(Cc3ccccc3)C(=O)C2N1n1cnnc1 (stereo not given)	-0.244	0.812	0.656	0.532	-0.238	-0.982	-1.27	0.486	0.493	0.892 (inactive)
O=C(CCN1CCOCC1)c1cccc(O)c1	1.52	0.854	0.531	0.884	1.35	1.55	0.574	1.41	1.07	0.618 (inactive)
Cc1cc(C)cc(N2C(=O)CS(=O)(=O)C2c2cccc([N+](=O)[O-])c2)c1 (stereo not given)	1.11	0.632	0.894	0.829	0.508	0.126	0.382	0.874	0.841	-0.273 (inactive)
CN1C(=O)C2C=CC(C(O)c3ccccn3)N(Nc3ccccc3)C2C1=O (stereo not given)	0.621	0.302	-0.187	1.03	0.563	0.213	-0.633	0.125	0.489	-1.12 (inactive)
O=C(CS)NCCCCCCNC(=O)[C@@H]1C[C@@H]2C(=O)N3CCC[C@H]3C(=O)N2[C@@H]1c1ccc(O)cc1	3.73	1.21	0.887	-0.627	1.16	1.13	-1.13	-0.686	-0.462	-0.315 (inactive)
CC(C)CNC(=O)[C@@]1(c2ccc([N+](=O)[O-])cc2)CC(=O)N(CC23CC4CC(CC(C4)C2)C3)[C@@H]1c1ccc(CO)cc1I	1.33	1.14	0.775	0.635	1.39	1.31	1.12	1.12	0.352	-0.447 (inactive)
CC(=O)NCCCC[C@@H]1NC(=O)[C@@H]2C[C@H](C(=O)NCCCCN(C)C)[C@H](c3ccc(O)cc3)N2C1=O	0.231	-0.529	-0.2	-2.52	0.296	1.14	0.485	-0.0932	0.225	0.869 (inactive)

Compound	composite z-score [1]	composite z-score [2]	composite z-score [3]	composite z-score [4]	composite z-score [5]	composite z-score [6]	z-score [7]	composite z-score (Lefty1)	composite z-score [8]	z-score [9]
CCCNC(=O)[C@@]1(c2ccc([N+](=O)[O-])cc2)CC(=O)N(CC23CC4CC(CC(C4)C2)C3)[C@@H]1c1ccc(CO)cc1	1.19	1.04	0.117	0.356	0.509	1.23	0.582	-0.197	-0.109	0.494 (inactive)
C=CCOC(=O)[C@H]1[C@@H]2C(=O)O[C@@H](c3ccccc3)[C@@H](c3ccccc3)N2[C@@H](c2ccc(OCCOC(=O)[C@@H]3C[C@@H]4C(=O)N5CCC[C@H]5C(=O)N4[C@@H]3c3ccc(O)cc3)cc2)[C@]12C(=O)Nc1ccccc12	1.16	1.18	0.109	0.655	1.39	1.35	-1.19	1.04	0.77	-0.354 (inactive)
Cc1ccccc1C(O)C1C=CC2C(=O)N(C)C(=O)C2N1N1CCCCC1 (stereo not given)	1.87	1.18	0.665	0.908	0.767	0.0201	0.0822	0.0198	0.596	0.497 (inactive)
CCOC(=O)[C@H]1C/C=C/C[C@H](C(=O)OCC)C(=O)O[C@H]2[C@@H](OC)O[C@H](CO)[C@@H](OC(=O)Nc3ccc4c(c3)OCO4)[C@@H]2OC1=O	2.08	1.2	0.528	0.485	-0.114	0.254	-1.25	0.403	-0.115	-1.93 (inactive)
C[C@]1(C(=O)NCc2ccccc2)c2ccccc2C(=O)N(Cc2ccc(OC(F)(F)F)cc2)[C@H]1c1ccc(CO)cc1	1.71	1.02	0.549	-0.38	0.49	-0.186	1.27	-0.111	-0.403	0.882 (inactive)
C=CC[C@@H](OC(=O)Nc1ccc(OC)cc1)c1ccc(O)c2ccccc12	0.235	1.17	2	0.656	1.39	1.94	-1.3	1.35	0.542	-6.72 (inactive)
COc1ccc(CCNC(=O)[C@@H]2c3ccccc3C(=O)N(Cc3ccc(OC(F)(F)F)cc3)[C@H]2c2ccc(CO)cc2)cc1	1.66	0.901	0.658	0.0913	1.18	0.494	1.48	0.147	0.213	-0.243 (inactive)
COC(=O)[C@@]1(Cc2ccccc2N=[N+]=[N-])COC(c2ccc(OCCCO)cc2)=N1	1.19	1.16	0.676	0.492	1.27	0.3	0.719	-0.57	0.439	-1.93 (inactive)
CN1C(=O)C2C(C1=O)C1C=C(CCCO)C2C(c2cccs2)N1C (stereo not given)	0.121	-0.612	-0.0834	-0.234	0.143	0.0096	1.15	-0.76	-0.1	-0.39 (inactive)
COc1cc(CO)ccc1OC(C)=O	0.529	0.741	0.315	0.555	1.07	0.502	1.54	0.636	0.243	-0.743 (inactive)
O=C(O)[C@H]1C[C@H]2C(=O)NCC(=O)N2[C@H]1c1ccc(O)cc1	2.65	-0.722	0.0888	-0.908	1.32	1.05	1.97	0.368	-0.0842	-1.54 (inactive)
CCOC(=O)C[C@H]1[C@H](OC(=O)c2ccc(-c3ccccc3)cc2)[C@@H](NC(=O)c2ccc3ccccc3c2)c2cc(OCCCO)ccc2N1C(=O)Cc1ccc(OC)cc1	-0.034	0.401	0.463	0.536	-0.187	-0.0546	-0.0901	-0.154	-0.006	1.13 (inactive)
N#Cc1ccc(NN2C(C(O)c3ccc([N+](=O)[O-])cc3)C=CC3C(=O)N(c4ccccc4)C(=O)C32)cc1 (stereo not given)	0.728	1.24	0.943	0.619	0.717	-0.0956	-0.257	-0.269	0.998	0.843 (inactive)
COCCOC(=O)N1C(=O)[C@@]2(c3cc(C#CCCO)ccc31)[C@H](C(=O)NC[C@H](O)c1ccccc1)[C@H]1C(=O)O[C@H](c3ccccc3)[C@H](c3ccccc3)N1[C@@H]2c1ccc(O)cc1	1.69	0.789	0.148	-0.134	1.09	0.837	-0.319	0.429	0.363	0.788 (inactive)
CN(C)CCCNC(=O)[C@@]1(Cc2ccccc2I)c2ccccc2C(=O)N(Cc2ccccc2C(F)(F)F)[C@H]1c1ccc(CO)cc1	0.984	0.794	0.17	0.836	-0.781	-1.16	0.117	-0.406	-0.203	0.606 (inactive)
COCCOC(=O)N1C(=O)[C@@]2(c3cc(C#CC4(O)CCCCCC4)ccc31)[C@H](C(=O)N1CCCCCCC1)[C@H]1C(=O)O[C@H](c3ccccc3)[C@H](c3ccccc3)N1[C@@H]2c1ccccc1OCCO	1.24	1.22	0.808	0.832	1.42	1.11	-1.04	0.955	1.39	-0.969 (inactive)
C=CCC(OC(C)=O)[C@@H]1[C@@H](N(Cc2ccc(-c3ccccc3)cc2)C(=O)Cc2ccc(F)cc2)c2cc(OCCCO)ccc2N1C(=O)c1ccc2ccccc2n1 (stereo not given in full)	-0.26	-0.0475	-0.312	0.165	0.177	0.253	1.94	-0.192	0.216	-1.26 (inactive)
